105 compounds from PubChem BioAssay AID504832 (National Center for Advancing Translational Sciences (NCATS), 2011) can be followed below.

Each structure is given as a SMILES string. The campaign covered roughly 310,000 compounds. About 18,000 (5.8%) were called active. Entries that show only a call come without a potency. About 22% were inconclusive and are not listed. The call rests on the fitted dose curve; in most records, active means well fitted inhibition curve with a large enough effect; inconclusive means small, poorly fitted or top-dose-only effect, or another doubt; inactive means no such curve, though single readings can be large or run the other way. For the sample, actives were picked, then their nearest neighbours and some compounds at random.
Potency means the concentration at half of the fitted maximal effect.

This assay can be described thus: Primary qHTS for delayed death inhibitors of the malarial parasite plastid, 48 hour incubation. Particulars: P. falciparum luciferase growth in erythrocytes; series mostly up to 28.7 µM. In a few lines:
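Parasite viability was followed by luminescence of a genomically integrated firefly luciferase. Cultures held 0.1% parasitemia at 2% hematocrit (final), incubated under 5% CO2 at 37 C.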
(In general: Quantitative high-throughput screening tests each substance at several concentrations.)
Regarding `COc1ccc(C(=O)CC(=O)c2ccc(C)cc2)c(O)c1`, the Potency result is “inactive”.
`COc1ccc(CCNC(=O)c2c(C)nn(-c3ccccc3)c2Cl)cc1`: the Potency entry is “inactive”.
Next, `CCOc1ccc(OCC)c(NC(=O)CN(C)S(=O)(=O)c2cccc3nsnc23)c1`: 1.17 µM (active); `Cc1nc([N+](=O)[O-])cn1CC(=O)Nc1ccc(Cl)cc1`: “inactive”; `CCOc1ccccc1OCCCNCc1ccccc1`: “inactive”.
Next, `Cc1ccc(S(=O)(=O)NCCC(=O)NC2CCN(Cc3ccccc3)CC2)cc1`: “inactive”; `CC(=O)C1=C(C)NC(=O)NC1c1ccc2c(c1)OCO2` (stereo not given): “inactive”; `N#Cc1ccc(Oc2cc(C(F)(F)F)nc(-c3ccccn3)n2)cc1`: “inactive”.
Take `Cc1cc(C)c(-c2csc(NC(=O)CCCc3nc4ccccc4c(=O)[nH]3)n2)c(C)c1`: the Potency was 0.131 µM (active).
Next, `CC(=O)N1CCSc2ccc(S(=O)(=O)N3CCC(C)CC3)cc21`: “inactive”.
Next, `O=C1OC(c2ccc(Cl)cc2)=N/C1=C\c1cccnc1`: “inactive”.
Take `O=C(NCc1ccc2c(c1)OCO2)C(=O)NCC1OCCN1S(=O)(=O)c1ccc(F)cc1` (stereo not given): the Potency entry is “inactive”.
Next, `CN(C(=O)CC1C(=O)NCCN1Cc1ccc(F)cc1Cl)C1CCCCC1` (stereo not given): 11.7 µM (active); `O=C(CSc1nn(-c2ccc(F)cc2)c(=S)s1)NC1CCS(=O)(=O)C1` (stereo not given): “inactive”.
In the case of `Brc1ccccc1/C=N/Nc1nc2ccccc2o1`, the Potency result is “inactive”.
For `COc1ccc(Nc2ncc(C(=O)N3CCN(c4ccccc4OC)CC3)c3ccccc23)cc1`, the Potency was 11.7 µM (active).
Next, `Cn1nc(C(F)(F)F)c(-c2ccc(F)cc2)c1NC(=O)CSCC(=O)O`: “inactive”; `O=C(C(c1ccccc1)c1ccccc1)N1CCN(CC(O)COc2ccccc2)CC1` (stereo not given): 10.4 µM (active).
Next, `COc1cccc(NC(=O)NCc2ccc(F)cc2)c1`: “inactive”.
For `CCOC(=O)N1CCN(C(c2cccnc2)c2ccc3cccnc3c2O)CC1` (stereo not given), the Potency is 11.7 µM (active).
As for `CC(CN1CCC(n2nccc2NC(=O)C2CCCC2)CC1)c1ccccc1` (stereo not given), the Potency result is “inactive”.
Take `COc1ccc(NC(=O)CCC(=O)N2CCN(S(=O)(=O)c3ccc(C)cc3)CC2)c(OC)c1`: the Potency result is “inactive”.
Next, `COC(=O)c1cc(NC(=O)c2nn(C)c(=O)c3ccccc23)cc(C(=O)OC)c1`: “inactive”; `COC(=O)C1=C(C)N(C)C(C)=C(C(=O)OC)C1c1cccc(Br)c1`: 8.28 µM (active).
Regarding `CC1C(=O)Nc2ccc(S(=O)(=O)N3CCN(c4ccccc4F)CC3)cc2NC1=O` (stereo not given), the Potency entry is “inactive”.
With `CSc1ncnc2sc(C)c(C)c12`, the Potency entry is “inactive”.
Take `CCOc1ccc(NC(=O)C(C)N2C(=O)c3ccccc3C2=O)cc1` (stereo not given): the Potency entry was “inactive”.
Take `c1ccc(-c2cn3c(n2)CCc2ccc4cccnc4c2-3)cc1`: the Potency was 10.4 µM (active).
The value for `CCN(C(=O)CN1C(=O)/C(=C/c2ccc(F)cc2)SC1=S)C1CCS(=O)(=O)C1` (stereo not given) was “inactive”; that for `COc1ccccc1N(CC(=O)NC1CCCC1)C(=O)C1(C)CC(=O)N=C2C=CC(C)=CN21` (stereo not given) was “inactive”; that for `CC(C)(C)NC(=O)C(=O)NN=C1CCCCCCC1` was “inactive”.
On to `Cn1c(=O)c2c(ncn2CC(=O)N2CCN(c3ccccc3)CC2)n(C)c1=O`, for which the Potency entry is “inactive”.
As for `COc1ccc(Nc2nc(-c3cccnc3)nc3ccccc23)cn1`, the Potency entry is “inactive”.
On to `O=S1(=O)N=C(N(CCO)/N=C/c2ccccc2F)c2ccccc21`, for which the Potency result is “inactive”.
As for `CS(=O)(=O)Nc1ccccc1C(=O)OCC(=O)NC1CC1`, the Potency entry was “inactive”.
In the case of `Cc1c(CCOC(=O)c2cc([N+](=O)[O-])ccc2Cl)sc[n+]1CCCCS(=O)(=O)[O-]`, the Potency result is “inactive”.
Next, `C=CCc1ccccc1OCC(O)CN1CCN(CCO)CC1` (stereo not given): “inactive”.
Turning to `Cc1cc(C)cc(OCC(=O)OCC(=O)NC2CCCC2)c1`, the Potency result was “inactive”.
The value for `CC(C)(C)c1ccc(C(=O)N2CCC(C(=O)N3CCCCC3)CC2)cc1` was “inactive”.
Next, `Cn1cc(/C=C/c2nc3ccccc3c(=O)n2-c2cccc([N+](=O)[O-])c2)c2ccccc21`: 10.4 µM (active).
The value for `COc1cc(NC(=O)c2cc([N+](=O)[O-])ccc2Br)ccc1NC(=O)c1ccco1` was “inactive”; that for `CC(OC(=O)C1CC(=O)N(Cc2ccccc2)C1)C(=O)Nc1ccccc1[N+](=O)[O-]` (stereo not given) was “inactive”; that for `CCSc1nnc(SCC(=O)NNC(=O)c2ccccc2F)s1` was “inactive”.
With `Cc1ccc(C(=O)NC2CCN(C(=O)Nc3ccccc3Cl)CC2)cc1`, the Potency entry was “inactive”.
Next, `CC(OC(=O)c1ccc(-n2cnnn2)cc1)C(=O)NCc1ccccc1` (stereo not given): “inactive”.
Take `Cc1ccccc1-n1nc(SCC(=O)O)sc1=S`: the Potency entry was “inactive”.
As for `CN1CCN(CCCNC(=O)c2ccc(/C=C3\Oc4ccccc4N(Cc4ccc(Cl)cc4)C3=O)cc2)CC1`, the Potency is 1.65 µM (active).
The value for `COc1ccccc1NC(=O)c1cc(Cl)nc2ccccc12` was “inactive”.
Next, `CCn1c(SCc2ccccc2)nc2c(c1=O)SCC2`: “inactive”.
Next, `CCCCCCCCCCCCN1C(=O)CSC1c1cccnc1` (stereo not given): 1.85 µM (active).
As to `CN(CCNC(=O)c1cc2c(-c3ccccc3F)nn(C)c2s1)C1CCCCC1`, the Potency was 1.65 µM (active).
The value for `COc1ccc(NC(=O)CSc2nc(SC)ns2)c(OC)c1` was “inactive”.
Regarding `CC(NC(=O)COc1cccnc1[N+](=O)[O-])c1ccc(Cl)cc1Cl` (stereo not given), the Potency entry was “inactive”.
The value for `CCOC(=O)C1=C(c2ccccc2)NC(=S)NC1c1ccc(Cl)cc1` (stereo not given) was “inactive”; that for `Cc1ccc2[nH]cc(CCNC(=O)C3CCCCC3)c2c1` was “inactive”.
Next, `CCOc1ccc(-c2noc(CCC(=O)NC3CCCC3)n2)cc1OC`: “inactive”; `COc1ccc(N(CC(=O)NCc2ccc(F)cc2)C(=O)CCC(=O)Nc2nccs2)cc1`: “inactive”.
The value for `Cc1ccc(-c2csc3nnc(SCC(=O)NCc4ccco4)n23)cc1` was 9.28 µM (active).
In the case of `CCOC(=O)c1nnn2c1nc(N1CCN(c3ccccc3)CC1)c1ccccc12`, the Potency is 5.22 µM (active).
`COc1cccc(CN(C)CC(=O)Nc2sc3c(c2C#N)CCC3)c1`: the Potency entry is “inactive”.
Next, `Cc1cc(Nc2ccc(Cl)cc2)nc(N2CCOCC2)n1`: “inactive”.
The value for `O=C1CSc2ccc(S(=O)(=O)NCc3ccccc3)cc2N1` was “inactive”; that for `COc1ccc(NC(=O)c2cc(-c3cc(OC)c(OC)c(OC)c3)nc3ccccc23)c(OC)c1` was 5.22 µM (active); that for `COc1cc(C(=O)NCC(=O)N2CC=C(c3ccccc3)CC2)cc(OC)c1OC` was “inactive”.
Turning to `COc1ccc(/C=C2\SC(=O)N(CCC(=O)NC3CCS(=O)(=O)C3)C2=O)cc1` (stereo not given), the Potency result is “inactive”.
As to `COc1ccc(F)cc1C(=O)COC(=O)c1n[nH]c(=O)c2ccccc12`, the Potency entry is “inactive”.
Next, `CCCCN(C(=O)C1CCC1)c1c(N)n(Cc2ccccc2)c(=O)[nH]c1=O`: “inactive”.
The value for `CCOc1ccc2[nH]c(C(=O)N/N=C/c3cccc(OC)c3OC)cc2c1` was “inactive”.
The value for `COc1ccc(-n2c(-c3ccc(OC)c(OC)c3)n[nH]c2=S)cc1` was “inactive”; that for `Cc1ccccc1NC(=O)c1ccccc1NS(=O)(=O)c1cccc2cccnc12` was “inactive”.
For `COc1ccc(C(=O)CCc2ccccc2O)c(OC)c1`, the Potency entry was “inactive”.
`Cc1ccc(-c2csc(NC(=O)C3=COCCO3)n2)cc1C`: the Potency is 10.4 µM (active).
Next, `O=C1NC(=O)C(c2ccc(Cl)cc2)N1` (stereo not given): “inactive”; `Cc1ccc(NC2CCCN(C(=O)CCc3cn[nH]c3)C2)cc1C` (stereo not given): “inactive”.
With `CC1CCCCC1NC(=O)CCS(=O)(=O)c1ccc2c(c1)NC(=O)CO2` (stereo not given), the Potency result is “inactive”.
For `Cc1ccc(C(=O)NCCN2CCOCC2)cc1C`, the Potency entry is “inactive”.
In the case of `COc1ccc(CCNCc2c(-c3ccccc3)n(C)c3ccccc23)cc1`, the Potency was 11.7 µM (active).
As for `COC(=O)c1ccc(COC(=O)c2cnc(Cl)c(Cl)c2)cc1`, the Potency result is “inactive”.
With `O=C(CC1Nc2ccccc2NC1=O)Nc1ccccc1NC(=O)CC1Nc2ccccc2NC1=O` (stereo not given), the Potency result was “inactive”.
`Cc1ccc(C(=O)c2c(NC(=O)c3ccncc3)sc3c2CCCC3)cc1`: the Potency was 6.57 µM (active).
The value for `Cc1ccc(C(=O)Nc2nnc(C3=COCCO3)o2)cc1C` was “inactive”; that for `Cn1cnc2c1c(=O)n(Cc1ccccc1C#N)c(=O)n2C` was “inactive”.
The value for `O=C1CCCC2=C1C(c1ccccc1)n1c(s/c(=C/c3cccc(F)c3)c1=O)=N2` (stereo not given) was “inactive”; that for `CC(=O)Nc1ccc(SC[C@H](Cc2ccccc2)N2CC[C@@H](C)CCC2=O)cc1` was 6.57 µM (active).
Next, `O=C(Cc1ccccc1)Nc1ccc(C(=O)Nc2ccccc2C(=O)O)cc1`: “inactive”; `O=C(COC(=O)/C=C/c1cccs1)NC1CCCCC1`: “inactive”; `CC(=O)Nc1ccc(NC(=O)CCCNC(=O)c2ccc(Cl)cc2)cc1`: “inactive”.
As for `O=C(Nc1ccccc1)C1CCN(C(=O)c2ccc(Br)cc2)CC1`, the Potency result is “inactive”.
Take `COc1ccc(CNC(=O)CSc2n[nH]c(N)n2)cc1OC`: the Potency result is “inactive”.
The value for `COC(=O)c1ccc(COc2ccc(C#N)cc2)o1` was “inactive”; that for `Cc1cc(NC(=O)c2ccco2)c(=O)n(Cc2c(F)cccc2Cl)c1` was “inactive”; that for `O=C1NCC(=O)N(Cc2ccccc2)/C1=C/c1ccccc1` was “inactive”.
Turning to `CCCCn1c(N)c(N(CC(C)C)C(=O)CN(C)S(=O)(=O)c2ccc(F)cc2)c(=O)[nH]c1=O`, the Potency entry was “inactive”.
The value for `CCn1c(C)cc(=O)cc1-c1ccc(Cl)cc1` was “inactive”.
The value for `CCOc1c(Nc2cccc(Cl)c2)c(=O)c1=O` was 7.38 µM (active).
For `CC(CC(=O)Nc1cc(C(F)(F)F)ccc1Cl)c1ccccc1` (stereo not given), the Potency entry was “inactive”.
Next, `CN(C)C(=O)N=NC(=O)N(C)C`: “inactive”; `COC(=O)c1[nH]c2ccccc2c1NC(=O)CN1CCCc2ccccc21`: 2.08 µM (active).
The value for `COc1cccc(CNCc2ccc3c(c2)OCO3)c1` was “inactive”.
`COc1ccc(C(=O)O)cc1S(=O)(=O)NCc1cccnc1`: the Potency entry was “inactive”.
The value for `CCCc1c(C(=O)N/N=C(\C)CCc2ccc(OC)cc2)nnn1-c1nonc1N` was “inactive”; that for `Cc1ccc2nc3c(cc(C(=O)NCCc4ccccc4)c(=N)n3CC3CCCO3)c(=O)n2c1` (stereo not given) was 2.08 µM (active); that for `Cc1cc(C)cc(NC(=O)NCc2ccccn2)c1` was “inactive”.
As to `COc1cc(NS(=O)(=O)c2ccc3ccccc3c2)c2ncccc2c1`, the Potency was 4.15 µM (active).
Regarding `COc1ccccc1CCNS(=O)(=O)c1cn(C)nc1C`, the Potency entry was “inactive”.
